Consider twelve molecules from PubChem BioAssay (NCI).

Among the test systems are NCI-H226 lung; NCI-H322M lung; HOP-62 NSCLC; NCI-H460 lung; HOP-92 NSCLC; NCI-H522 lung; A549/ATCC NSCLC; 786-0 renal; COLO 205 colon; DU-145 prostate; K-562 leukemia; MALME-3M melanoma; MDA-MB-231 breast; RXF 393 renal; SF-268 CNS; SF-295 CNS; SF-539 CNS; UACC-257 melanoma; M14 melanoma.
Common to all, as to assay: NCI-60 one-dose screen, 48 h (100 = growth as untreated, 0 = no growth, -100 = all killed)
Holding throughout (conditions): 10 µM unless noted

Compounds without any hit were thinned out: in the full panel of roughly 83,000, 20% have a hit.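 Note: values are percent growth. 100 is the growth of untreated cells, values between 100 and 0 indicate rising inhibition; between -100 and 0 indicates cell death.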 A number with no mark means an inactive call. Calls of active or inactive are those of the source. The calls were made as follows: active = growth percent below 10; inactive = the rest.

Consider `C=CC(C)(O)CCC1C(=C)CCC2C(C)(C)CCCC12C` (stereo unspecified), for which the growth in the assay with NCI-H226 lung was 105%; in the assay with NCI-H322M lung, 98.3%; with HOP-62 NSCLC, 102%; with NCI-H460 lung, 112%; in the assay on HOP-92 NSCLC, 126%; with NCI-H522 lung, 72.4%. The growth with A549/ATCC NSCLC was 77.5%; in the assay with 786-0 renal, 99.6%; in the assay with COLO 205 colon it was 123%; in the assay on DU-145 prostate it was 104%; with K-562 leukemia it was 97.9%; in the assay with MALME-3M melanoma, 101%. For the same molecule, the growth in the assay with MDA-MB-231 breast is 112%; with RXF 393 renal it was 108%; with SF-268 CNS, 94.5%; with SF-295 CNS, 99.3%; with SF-539 CNS, 106%; in the assay on UACC-257 melanoma, 88.1%. For the same molecule, the growth in the assay with M14 melanoma is 111%.

In the case of `O=C(CSc1nnc(-c2ccccc2)o1)Nc1ccc(C(=O)/C=C/c2ccccc2)cc1`, the growth is 85.4% with NCI-H226 lung; 71.1% in the assay with NCI-H322M lung; 72.4% with HOP-62 NSCLC; 48.4% in the assay on NCI-H460 lung; 60.6% in the assay with HOP-92 NSCLC; 65.2% with NCI-H522 lung. Also, the growth is 60.3% in the assay on A549/ATCC NSCLC; 84.8% with 786-0 renal; 79.2% with COLO 205 colon; 62.7% in the assay on DU-145 prostate; 8.02% (active) in the assay with K-562 leukemia; 69.8% with MALME-3M melanoma. The growth in the assay on MDA-MB-231 breast was 83.9%; with RXF 393 renal, 93.1%; in the assay with SF-268 CNS, 65.8%; with SF-295 CNS it was 77.3%; in the assay on SF-539 CNS it was 84.7%; in the assay on UACC-257 melanoma, 113%. For the same molecule, the growth with M14 melanoma is 66.4%.

For `CC(C)CCC[C@@H](C)[C@H]1CC[C@H]2[C@@H]3CC=C4N(c5ccccc5)C(=O)CC[C@]4(C)[C@H]3CC[C@]12C`, the growth is 99.2% with NCI-H226 lung; 98.3% in the assay on NCI-H322M lung; 98.8% in the assay with HOP-62 NSCLC; 111% in the assay with NCI-H460 lung; 60.2% in the assay on HOP-92 NSCLC; 94.1% in the assay on NCI-H522 lung. The growth in the assay with A549/ATCC NSCLC is 97.4%; in the assay with 786-0 renal, 93.9%; in the assay with DU-145 prostate it was 103%; in the assay on K-562 leukemia it was 103%; with MALME-3M melanoma it was 97.8%; with MDA-MB-231 breast it was 111%. In addition, the growth with RXF 393 renal was 103%; in the assay on SF-268 CNS, 99.3%; with SF-295 CNS, 99%; with SF-539 CNS it was 101%; in the assay with UACC-257 melanoma, 105%; with M14 melanoma it was 96.1%.

Take `O=C(c1cc(-c2ccc(Cl)cc2)nc2ccccc12)N1N=C(c2ccccc2)CC1c1cc(-c2ccccc2)nn1-c1ccccc1` (stereo unspecified): the growth is 84.1% with NCI-H226 lung; 59.8% in the assay with NCI-H322M lung; 74% with HOP-62 NSCLC; 48.6% with NCI-H460 lung; 85% with HOP-92 NSCLC; 80.8% in the assay on NCI-H522 lung. Further, the growth with A549/ATCC NSCLC is 80%; in the assay on 786-0 renal, 90%; with COLO 205 colon, 84.9%; in the assay on DU-145 prostate, 82.7%; with K-562 leukemia it was 63.9%; with MALME-3M melanoma, 86.1%. Besides, the growth was 93.3% with MDA-MB-231 breast; 62.4% with SF-268 CNS; 64.8% with SF-295 CNS; 82.1% in the assay with SF-539 CNS; 95.1% in the assay on UACC-257 melanoma; 65.1% in the assay on M14 melanoma.

With `Cc1c(Cl)ccc2c(C(=O)Cl)cc(-c3ccccc3)nc12`, the growth in the assay on NCI-H226 lung was 90.8%; in the assay with NCI-H322M lung, 103%; in the assay on HOP-62 NSCLC, 85.4%; in the assay on NCI-H460 lung, 98.2%; with HOP-92 NSCLC it was 93.5%; in the assay with NCI-H522 lung, 95.1%. The growth in the assay on A549/ATCC NSCLC was 92.9%; with 786-0 renal, 97.1%; with COLO 205 colon, 111%; in the assay with DU-145 prostate, 101%; in the assay on K-562 leukemia, 97.1%; in the assay with MALME-3M melanoma, 104%. Besides, the growth was 97% in the assay on MDA-MB-231 breast; 110% in the assay on RXF 393 renal; 102% in the assay on SF-268 CNS; 94.7% in the assay on SF-295 CNS; 100% in the assay with SF-539 CNS; 87.9% in the assay on UACC-257 melanoma. Further, in the assay on M14 melanoma, the growth is 98.1%.

With `CC(C)CNCC(O)COc1ccc(C(C)(C)c2ccc(OCC(O)CNCC(C)C)cc2)cc1` (stereo unspecified), the growth in the assay on NCI-H226 lung was 88.2%; in the assay on NCI-H322M lung it was 81.3%; with HOP-62 NSCLC, 64.3%; in the assay on NCI-H460 lung it was -22.2% (active); in the assay with HOP-92 NSCLC it was 20.2%; with NCI-H522 lung it was 26.4%. Also, the growth in the assay on A549/ATCC NSCLC is 37.5%; in the assay with 786-0 renal, 26.1%; in the assay on COLO 205 colon, -65.8% (active); in the assay with DU-145 prostate, 44.7%; in the assay with K-562 leukemia, -60% (active); with MALME-3M melanoma it was -63.1% (active). Besides, the growth in the assay with MDA-MB-231 breast was -14.4% (active); in the assay on RXF 393 renal, 41.8%; with SF-268 CNS it was 55.3%; in the assay on SF-295 CNS, 32.4%; in the assay with SF-539 CNS it was -41.1% (active); in the assay with UACC-257 melanoma it was -37.4% (active). Moreover, the growth in the assay with M14 melanoma was -57.5% (active).

Consider `FC(F)(F)c1cccc([Si](F)(c2cccc(C(F)(F)F)c2)c2cccc(C(F)(F)F)c2)c1`, for which the growth with NCI-H226 lung was 70.3%; in the assay on NCI-H322M lung it was 91%; in the assay with HOP-62 NSCLC it was 90.2%; in the assay on NCI-H460 lung, 73.9%; in the assay with HOP-92 NSCLC, 16.1%; in the assay on NCI-H522 lung, 53.2%. The growth in the assay with A549/ATCC NSCLC is 78.1%; with 786-0 renal it was 50.5%; in the assay with COLO 205 colon it was 102%; in the assay on DU-145 prostate, 94%; in the assay with K-562 leukemia it was 62.2%; in the assay on MALME-3M melanoma it was 106%. Also, the growth in the assay on MDA-MB-231 breast was 80.4%; with RXF 393 renal, 87.6%; in the assay with SF-268 CNS it was 84%; with SF-295 CNS, 69.2%; in the assay on SF-539 CNS, 101%; with UACC-257 melanoma, 81.3%. Further, in the assay on M14 melanoma, the growth was 86.1%.

Regarding `CN1CCN(C(=O)/C=C/c2ccc([N+](=O)[O-])o2)CC1`, the growth in the assay on NCI-H226 lung was 110%; in the assay on NCI-H322M lung, 111%; in the assay with HOP-62 NSCLC, 134%; with NCI-H460 lung it was 91%; with HOP-92 NSCLC it was 85.9%; in the assay with NCI-H522 lung, 4.39% (active). In addition, the growth in the assay on A549/ATCC NSCLC was 53.8%; in the assay on 786-0 renal, 110%; in the assay with COLO 205 colon, 76.2%; in the assay with DU-145 prostate it was 92.6%; with K-562 leukemia it was 86.6%; in the assay with MALME-3M melanoma, 22.6%. Besides, the growth was 87.8% in the assay with MDA-MB-231 breast; -14.9% (active) in the assay with RXF 393 renal; 87.6% in the assay on SF-268 CNS; 134% with SF-295 CNS; 107% in the assay on SF-539 CNS; 1.85% (active) in the assay on UACC-257 melanoma. Moreover, the growth in the assay with M14 melanoma was 92.4%.

Regarding `O=C(CSc1nnc(-c2cc3c([nH]c4ccccc43)c(-c3cccc(O)c3)n2)n1-c1ccccc1)c1ccccc1`, the growth in the assay with NCI-H226 lung was 93.4%; in the assay on NCI-H322M lung, 89.7%; in the assay with HOP-62 NSCLC, 59.3%; in the assay with NCI-H460 lung it was 65.3%; in the assay on HOP-92 NSCLC it was 67.6%; in the assay on NCI-H522 lung it was 23%. Further, the growth in the assay with A549/ATCC NSCLC was 69.9%; in the assay with 786-0 renal, 18.8%; in the assay with COLO 205 colon, 105%; in the assay on DU-145 prostate, 47.8%; in the assay with K-562 leukemia, 21.8%; in the assay on MALME-3M melanoma it was 55.4%. Besides, the growth is 78% with MDA-MB-231 breast; -11.4% (active) in the assay on RXF 393 renal; 63.1% in the assay on SF-268 CNS; 16.8% in the assay on SF-295 CNS; 33.1% in the assay on SF-539 CNS; 93.3% in the assay on UACC-257 melanoma. Further, the growth with M14 melanoma is 30%.

In the case of `O=C(Nc1ccc(-n2ccc3c(NC(=O)c4ccccc4)ncnc32)cc1)Nc1ccc(Cl)c(Cl)c1`, the growth is 16.7% in the assay on NCI-H226 lung; 21% in the assay on NCI-H322M lung; 8.39% (active) in the assay on HOP-62 NSCLC; -29.6% (active) in the assay on NCI-H460 lung; -9.63% (active) with HOP-92 NSCLC; -12.2% (active) in the assay on NCI-H522 lung. For the same molecule, the growth in the assay on A549/ATCC NSCLC was -44.5% (active); in the assay on 786-0 renal it was 26.1%; in the assay with COLO 205 colon, 17.7%; in the assay on DU-145 prostate, -12.3% (active); with K-562 leukemia it was -39.8% (active); with MALME-3M melanoma, 7.71% (active). For the same molecule, the growth with MDA-MB-231 breast is 26.7%; with RXF 393 renal, -18.2% (active); in the assay with SF-268 CNS, -20.7% (active); with SF-295 CNS, -8.32% (active); with SF-539 CNS, -22.6% (active); with UACC-257 melanoma, 8.87% (active). The growth with M14 melanoma was 12%.

As to `CCCCOc1nc2ccc(Cl)cc2cc1/C=C/C(=O)/C=C/c1ccc(Cl)cc1`, the growth in the assay with NCI-H226 lung was 92.9%; in the assay with NCI-H322M lung it was 95.7%; in the assay on HOP-62 NSCLC, 101%; in the assay on NCI-H460 lung, 103%; in the assay on HOP-92 NSCLC, 87.1%; with NCI-H522 lung, 74.8%. Also, the growth is 84.4% in the assay on A549/ATCC NSCLC; 94.1% in the assay with 786-0 renal; 62% with COLO 205 colon; 84.7% in the assay on DU-145 prostate; 57% in the assay with K-562 leukemia; 104% in the assay with MALME-3M melanoma. For the same molecule, the growth in the assay on MDA-MB-231 breast was 86.5%; with RXF 393 renal, 41.6%; in the assay on SF-268 CNS it was 81%; in the assay with SF-295 CNS, 79.5%; in the assay on SF-539 CNS, 100%; in the assay on UACC-257 melanoma, 84%. Further, the growth in the assay on M14 melanoma was 18%.

As to `NC(=O)C1=C[C@H]2[C@H]3C=C[C@@]2(O)C(=O)O[C@@H]3O1`, the growth in the assay on NCI-H226 lung was 47.6%; with NCI-H322M lung it was 93.8%; in the assay on HOP-62 NSCLC it was 82.3%; with NCI-H460 lung, 99.2%; in the assay on HOP-92 NSCLC, 40.7%; with NCI-H522 lung it was 63.3%. The growth in the assay on A549/ATCC NSCLC is 80.7%; in the assay with 786-0 renal it was 61.4%; with COLO 205 colon, 38.8%; with DU-145 prostate, 45.9%; with K-562 leukemia, 61.8%; in the assay with MALME-3M melanoma, 4.54% (active). The growth with MDA-MB-231 breast was 61.5%; with RXF 393 renal, 8.42% (active); with SF-268 CNS, 58.2%; with SF-295 CNS, 88.5%; in the assay with SF-539 CNS, 65.6%; in the assay with UACC-257 melanoma, 28.9%. Also, the growth with M14 melanoma is 32%.
